# Sampled rows, rich in hits. Any-hit rate of the full collection: about 1.1%.
# NPR1 activator = GC-A stimulated cGMP production enhancers – HEK293 GC-A cells, cGMP TR-FRET, EC30 ANP, primary screen. 0% at EC30 ANP, 100% saturating ANP. AID 1671463, 2021. Atrial natriuretic peptide receptor 1 (Homo sapiens), P16066. 0.14% of 370,000 active. activation, % at 10 µM; in the data active = activation above about 40%
# Target sequence (P16066 whole entry, looked up): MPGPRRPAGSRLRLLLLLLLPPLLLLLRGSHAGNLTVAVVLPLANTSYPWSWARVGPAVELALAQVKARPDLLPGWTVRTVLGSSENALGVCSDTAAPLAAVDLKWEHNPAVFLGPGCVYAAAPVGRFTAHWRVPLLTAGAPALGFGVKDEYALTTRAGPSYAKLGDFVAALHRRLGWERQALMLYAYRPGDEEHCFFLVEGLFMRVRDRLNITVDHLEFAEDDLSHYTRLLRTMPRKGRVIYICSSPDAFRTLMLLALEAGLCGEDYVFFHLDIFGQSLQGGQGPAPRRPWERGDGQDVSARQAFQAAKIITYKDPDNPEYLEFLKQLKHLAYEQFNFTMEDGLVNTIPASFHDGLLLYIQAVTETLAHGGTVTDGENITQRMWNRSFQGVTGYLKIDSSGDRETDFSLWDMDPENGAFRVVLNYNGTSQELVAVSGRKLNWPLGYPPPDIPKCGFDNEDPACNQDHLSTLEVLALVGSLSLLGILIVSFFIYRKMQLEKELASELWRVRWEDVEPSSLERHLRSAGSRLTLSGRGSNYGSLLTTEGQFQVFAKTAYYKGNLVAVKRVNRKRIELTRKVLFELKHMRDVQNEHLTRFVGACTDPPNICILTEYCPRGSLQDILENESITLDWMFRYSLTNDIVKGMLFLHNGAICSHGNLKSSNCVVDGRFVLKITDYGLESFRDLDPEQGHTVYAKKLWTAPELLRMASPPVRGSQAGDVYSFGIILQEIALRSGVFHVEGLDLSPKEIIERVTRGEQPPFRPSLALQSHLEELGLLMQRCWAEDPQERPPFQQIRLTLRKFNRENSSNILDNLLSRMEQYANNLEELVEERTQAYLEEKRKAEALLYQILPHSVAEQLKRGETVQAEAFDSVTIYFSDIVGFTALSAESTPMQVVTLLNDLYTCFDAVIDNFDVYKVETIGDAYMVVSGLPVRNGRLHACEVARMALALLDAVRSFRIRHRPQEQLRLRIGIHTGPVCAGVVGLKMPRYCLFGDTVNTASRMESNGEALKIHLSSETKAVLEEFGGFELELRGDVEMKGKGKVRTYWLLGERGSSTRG
# GC-B act = human GC-B receptor activators, primary screen, HEK293 GC-B cells, cGMP TR-FRET, EC30 CNP; 0% at EC30 CNP, 100% saturating CNP; activation, % at 10 µM; 0.11% of 370,000 active; Atrial natriuretic peptide receptor 2 (Homo sapiens), P20594;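 active = activation at 10 µM reaching about 35% in either raw or pattern-adjusted values, limit read from the data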
# aDG glyco up = activators of alpha-DG glycosylation, primary screen, uHTS, Pro5-aDG cells, AlphaScreen; activation, % at 10 µM; alpha-DG glycosylation AlphaScreen (IIH6); 0% Pro5, 100% B10-LARGE cell signal; 0.22% of 360,000 active;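 active = activation of at least 8% versus controls, or a plate z-score of at least 8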;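 also: Pro5 are CHO cells carrying HIG-tagged alpha-DG that lacks glycosylation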
# FAS-TE inh = FAS thioesterase domain inhibitors, primary screen, biochemical, fluorescence intensity, uHTS | Fatty acid synthase (Homo sapiens), P49327 | recombinant FAS-TE, OMFH fluorogenic substrate, fluorescence endpoint | inhibition, % at 15 µM | 0.67% of 360,000 active | AID 602261, 2012;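 active = compounds whose normalised, plate-corrected inhibition of enzyme fluorescence in the single-dose primary screen is 50% or more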;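 also: 0% = DMSO with enzyme and 100% = substrate without enzyme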
# FAS-TE inh conf = FAS thioesterase domain inhibitors, confirmation, biochemical, fluorescence intensity, single concentration; inhibition, % at 15 µM; shares compounds with FAS-TE inh; 45% of 2,300 active; recombinant FAS-TE, OMFH fluorogenic substrate;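 active = compounds inhibiting the enzyme by at least 50% at 15 µM in any one of the replicates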;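 also: 0% = enzyme with DMSO only and 100% = wells lacking enzyme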
# * marks the source's active call; other numbers are inactive results; nt = no result shown.
SMILES,NPR1 activator,GC-B act,aDG glyco up,FAS-TE inh,FAS-TE inh conf
CCn1cc(C(=O)NCc2ccco2)c(=O)c2cc(S(=O)(=O)N3CC(C)CC(C)C3)ccc21 (stereo not drawn),3.3,1.0,-0.6,78.1*,87.3*
O=C1C2C3C=CC(c4ccccc4)(C2C(=O)N1c1cccc(Cl)c1)C1C(=O)N(c2cccc(Cl)c2)C(=O)C31 (stereo not drawn),1.8,-7.9,0.8,65.2*,39.5
O=C(c1ccoc1)N1CCC2(CC1)Oc1ccc(F)cc1C(=O)C21CC(c2ccc(Cl)cc2)=NO1 (stereo not drawn),-2.0,-1.2,-0.2,74.3*,21.9
COc1cccc(-n2c(CN3CCN(c4ccccc4)CC3)nc3ccc([N+](=O)[O-])cc3c2=O)c1,-4.9,-4.7,-0.6,71.5*,31.1*
O=C(Cn1cc([N+](=O)[O-])cn1)N1CCc2ccccc2C1,1.0,-0.9,0.1,55.7*,57.7*
COC(=O)C[C@@H]1CC[C@@H]2[C@@H](COc3ccc(NC(=O)Nc4ccccc4)cc3C(=O)N2C)O1,-1.1,4.1,nt,nt,nt
C=C[C@@H]1c2cc(C)ccc2N(S(=O)(=O)c2ccc(C)cc2)[C@H](c2ccc(OC(C)=O)cc2)C1(C#N)C#N,1.3,5.8,-0.6,52.0*,23.6
C[C@@H]1OCN(C)[C@H]2C[C@H]3c4[nH]c5cccc(-c6ccccc6)c5c4CCN3C[C@@H]12,1.9,1.8,nt,nt,nt
O=C(O)c1ccccc1NSc1ccccc1[N+](=O)[O-],0.2,1.3,0.0,4.6,nt
Cc1cccc(NC(=O)CSc2nc3nc4c(cc3c(=O)n2-c2ccccc2)CCCC4)c1,-1.2,-4.5,-0.1,17.6,nt
COC(=O)[C@]12C[C@H](CC(=O)N3CCCCC3)C(=O)N(Cc3ccc(Cl)cc3Cl)C1=C[C@H](C1CCCC1)O[C@@H]2C,-18.6,-14.0,nt,nt,nt
CCOc1ccc(-n2c(COc3ccc(C)cc3)nnc2SCC(=O)c2ccc3ccccc3c2)cc1,-0.2,-1.2,nt,nt,nt
CCOC(=O)c1ccc(-c2c(-c3cc(OC)c(OC)c(OC)c3)noc2C)cc1F,-6.0,-7.5,-0.3,19.4,nt
COc1ccc(C(=O)OC(C)C(=O)NC(C)CCc2ccccc2)cc1[N+](=O)[O-] (stereo not drawn),0.0,2.3,0.0,58.8*,32.2*
CC(=O)Nc1cccc(Oc2cc(C#N)c(C#N)cc2N2CCCCCC2)c1,12.6,7.0,0.0,39.3,nt
COCCCN1C(=O)[C@H](CC(=O)N2CCOCC2)[C@]2(C(=O)OC)CCCCC=C12,2.6,0.9,nt,nt,nt
NC(=S)N/N=C/c1ccc(-c2ccc(SC(F)F)cc2)o1,-8.9,-18.5,0.3,54.6*,38.7*
CC(C)c1ccccc1-n1c(SCC(=O)N2CCc3ccccc3C2)nc2ccccc2c1=O,-0.9,-1.8,0.5,60.3*,23.1
CCCc1c(Cc2cccc(F)c2)ncn1CCc1ccccc1OC,-7.3,-3.3,nt,nt,nt
CC(C)Oc1ccc(S(=O)(=O)N2CCOCC2)cc1NC(=O)c1nn(C)c(=O)c2ccccc12,3.5,5.3,-0.1,67.3*,25.7
COC(=O)c1ccc(Cn2ccc3ccc(-c4ccc5ccn(C(=O)C6CCCCC6)c5c4)cc32)cc1,-1.8,1.6,nt,nt,nt
O=C(CCc1nc(-c2ccccc2F)no1)NCCc1cccc(F)c1,0.2,-3.9,nt,nt,nt
Cc1ccc(NC(=O)[C@H]2CC(=O)O[C@@H]2c2ccccc2)c(C)c1,2.0,2.8,nt,nt,nt
Cc1ccc(-c2nnc3ccc(SCC(=O)N4CCc5ccccc54)nn23)cc1,-3.6,1.6,0.1,-2.0,nt
COc1ccc(-c2cc(C(=O)Nc3nc4ccccc4s3)c3ccccc3n2)cc1OC,6.1,0.6,-0.3,82.2*,22.8
SMILES,NPR1 activator,GC-B act,aDG glyco up,FAS-TE inh,FAS-TE inh conf
CCOC(=O)c1cc2c(=O)n3ccccc3nc2n(C(C)C)c1=NC(=O)c1c(-c2c(F)cccc2Cl)noc1C,4.5,2.7,-0.5,94.2*,3.6
CC(=O)OCCNc1cc(Sc2nc3ccccc3[nH]2)c2nonc2c1[N+](=O)[O-],35.9,19.9,0.2,75.7*,72.3*
C=CCn1cc(C(=O)NCCOC)c(=O)c2cc(S(=O)(=O)N3CCCCCC3)ccc21,0.0,-3.0,-0.5,-2.4,nt
CC(C)(C)C(=O)Nc1ccc(C(=O)N/N=C/c2ccccc2OC(=O)c2ccc(Cl)cc2)cc1,-1.9,3.5,0.8,75.8*,12.5
CCOC(=O)[C@@H]1[C@H]2COc3ccc(Br)cc3[C@@H]2N2C(=O)N(c3cccc(Cl)c3)C(=O)[C@]12C,-6.0,-9.0,0.3,42.4,nt
CCOC(=O)c1cc2c(=O)n3ccccc3nc2n(CC2CCCO2)c1=NC(=O)/C=C/c1ccccc1 (stereo not drawn),1.0,-6.8,-0.2,80.0*,83.5*
Cn1c(=NC(=O)c2ccc(S(=O)(=O)N3CCCc4ccccc43)cc2)sc2cc(S(C)(=O)=O)ccc21,5.7,-1.0,3.1,82.8*,10.6
Cc1cc(C)c(S(=O)(=O)N2CCN(c3ccc([N+](=O)[O-])c(-n4nc(C)cc4C)c3)CC2)c(C)c1,0.3,3.2,-0.4,37.3,nt
N#Cc1cc(-c2ccccc2)nc(Oc2ccc(Cl)cc2)n1,13.2,-4.5,0.6,65.1*,52.8*
CCc1ccc(OCC(=O)N/N=C/c2cc([N+](=O)[O-])ccc2N2CCCCCC2)cc1,-0.6,2.7,0.2,30.1,nt
CCC[C@H]1[C@@H](NC(=O)c2ccc(Cl)c(C(F)(F)F)c2)CC[C@@]23CCCN2C(=O)CCC[C@@H]13,-6.6,-5.3,nt,nt,nt
Cc1cccc(N2C(=O)N3[C@H](c4ccc(Br)cc4)[C@@H]4C(=O)N(C(C)(C)C)C(=O)[C@@H]4[C@]3(Cc3ccc(Cl)cc3)C2=O)c1,-10.8,-9.6,0.8,89.0*,44.7
COc1ccc2c(c1)C=C(CN1CCC(CO)(CCc3ccccc3)CC1)CO2,-1.5,0.1,-0.2,5.6,nt
COCc1cc(N2CCNC[C@@H]2C)ccc1N1C[C@@H](C)O[C@@H](C)C1,0.7,-0.7,nt,nt,nt
CCn1cc(C(=O)NCCc2ccccc2)c(=O)c2cc(S(=O)(=O)N(C)C)ccc21,2.8,-7.2,-0.1,23.1,nt

# Source: PubChem (Sanford-Burnham Center for Chemical Genomics)
